± gives the standard deviation of the averaged measurements. Whole data set: some 25,000 sequences, median “ln(normalized median fluorescence intensity)” near 8.6, cut for the highest 2% near 10. Shown is part of a subset that was picked to be rich in the highest values.

The subject of this assay is PfAP2-EXP AP2 domain (GST-tagged). Kind of assay: gcPBM binding intensity (ln(normalized median fluorescence intensity)); higher = stronger DNA binding. In a few lines:
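GST-tagged P. falciparum DNA-binding domains, expressed in E. coli (about 25 μg on average), were applied for 1 h to an Agilent 4 × 180k array of primer-extended double-stranded 36-bp intergenic genomic probes plus negative controls. The binding buffer was 1× PBS with 1% milk, 0.2 mg/ml BSA, 0.5% salmon testes DNA and 0.03% Triton X-100. Bound protein was detected with Alexa488 anti-GST antibody and scanned at 488 nm. Binding intensity is the highest Masliner-normalised natural-log median intensity across replicate spots of either probe orientation.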
In the case of “AAAAAAAAAAAAAAGCGTACAAATAAAATATATTTA [XGTACX_site7195]”, the “gcPBM binding intensity (ln)” value amounted to 8.52 ± 0.49.

Consider “TATATAAATATATATACACACAAAAAAAAAAAAAAA [CACACA_site1406]”, for which the “gcPBM binding intensity (ln)” value amounted to 8.36 ± 0.52.

In the case of “TATATAGAGAGATATGCACACTGTATGAATGCCCCC [CACACA_site5476]”, the “gcPBM binding intensity (ln)” value is 10.3 ± 0.38.

Regarding “ACAAAAGGGGAATACACACACATATATAAATAAATA [CACACA_site7111]”, the “gcPBM binding intensity (ln)” value was 8.73 ± 0.45.

Turning to “TACATGCATTTCTCATGTACATAATTTTCCCATATT [XGTACX_site5158]”, the “gcPBM binding intensity (ln)” value amounted to 8.81 ± 0.4.

As for “ATAATATAAATATGCACACAAATTATTACCCAAAAA [CACACA_site2524]”, the “gcPBM binding intensity (ln)” value was 8.56 ± 0.2.

As for “TCTATTAATGAATATACACACATTATATATATATAT [CACACA_site5410]”, the “gcPBM binding intensity (ln)” value worked out at 10 ± 0.49.

For the sequence “TCATAAAAAGGAATCTTTAAGATATTTTATAAGCTC [XGTACX_negctrl_site18]”, the “gcPBM binding intensity (ln)” value amounted to 8.06 ± 0.5.

Turning to “TATAGCATAAATATGTGTACATATTTATATGATATT [XGTACX_site6333]”, the “gcPBM binding intensity (ln)” value was 8.37 ± 0.28.

On to “ATAAAAAAAGATGAACGTACATATATTTTAAAAATC [XGTACX_site5950]”, for which the “gcPBM binding intensity (ln)” value worked out at 8.7 ± 0.45.

Consider TAAATATATATATAAGTGCATTATATATATATATAA, for which the “gcPBM binding intensity (ln)” value is 8.58 ± 0.028.

Regarding “ATATTTATAACTTGGTGTACTTTGAAAAAAAAAAAA [XGTACX_site5194]”, the “gcPBM binding intensity (ln)” value was determined as 8.38 ± 0.26.

As to “TGAATATTTCTATATACACACATATAAATATAAATA [CACACA_site7593]”, the “gcPBM binding intensity (ln)” value was found to be 8.26 ± 0.36.

For TTATTATTATTACTAGTGCATTAATTATATATGTAA, the “gcPBM binding intensity (ln)” value is 8.72 ± 0.13.

As to ATTTTTTTTGTAAAAGTGCATATATATATATATATA, the “gcPBM binding intensity (ln)” value amounted to 10.4 ± 0.35.

Turning to “AAAAATATATAAAGAAAAAGAATATAATATAAAATA [GTGCAC_negctrl_site208]”, the “gcPBM binding intensity (ln)” value came to 8.53 ± 0.38.

Turning to “AAAAAAAAAAAAAAAAATATATTTATGAAATAAAAA [TGCATGCA_negctrl_site262]”, the “gcPBM binding intensity (ln)” value was 8.405 ± 0.078.

Consider “TATATATTGCCCTTCACACACACACCCATATATATA [CACACA_site2493]”, for which the “gcPBM binding intensity (ln)” value amounted to 9.06 ± 0.42.

As to “AAAAAGGTTATTGGTACACACATATGTATATATATA [CACACA_site552]”, the “gcPBM binding intensity (ln)” value was found to be 9.3 ± 0.057.

As to “TATATATATATATTCACACATAAATATATGCACCCA [CACACA_site4263]”, the “gcPBM binding intensity (ln)” value is 9.96 ± 0.2.

Take “TATTATAATAAAATATGTACACACATACACACATAT [XGTACX_site2360]”: the “gcPBM binding intensity (ln)” value was 8.8 ± 0.33.

As to “TATGTGCCAAAACACACACACATATATATATATATA [CACACA_site469]”, the “gcPBM binding intensity (ln)” value worked out at 10.2 ± 0.11.

As to “CATACATACATACATACACACATACAGATATATATA [CACACA_site4890]”, the “gcPBM binding intensity (ln)” value worked out at 9.15 ± 0.32.

Take “ATATATATATATATATGTACATATTTTATTTAATTT [XGTACX_site1807]”: the “gcPBM binding intensity (ln)” value stood at 10.2 ± 0.28.

“AATCTTAAAAATATATGTACTAAAAAAAAAAAAAAT [XGTACX_site6195]”: the “gcPBM binding intensity (ln)” value turned out to be 8.37 ± 0.47.

Regarding “TTTTAATTTAAAAATTAATTTATATATATATATATA [TGCATGCA_negctrl_site447]”, the “gcPBM binding intensity (ln)” value was found to be 10.3 ± 1.

Take “TATTACACATATTATACACACATATATTATATATAT [CACACA_site4951]”: the “gcPBM binding intensity (ln)” value stood at 8.69 ± 0.25.

The values are drawn from the supplement of paper PMC11417369.
